The full list was thinned out, with hits kept by preference.
HT1080 IDH1KD tx: qHTS for induction of synthetic lethality in tumor cells producing 2HG: qHTS for the HT-1080-IDH1KD cell line; HT-1080 IDH1 knockdown viability, ATP luminescence, 48 h; Potency, µM (titrated, usually from 46.1 µM), most hits filed as cytotoxic; 2% of 360,000 active
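After a 2 h attachment period, IDH1KD HT-1080 cells took pin-transferred compound for 48 h at 37 °C; ATP-based luminescence after 10 min room-temperature reagent incubation reported viability.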
DT40 TDP1 CPT: qHTS for Inhibitors of human tyrosyl-DNA phosphodiesterase 1 (TDP1): qHTS in cells in presence of CPT. chicken DT40 Tdp1-/-;hTDP1 cells + 20 nM CPT, ATP luminescence, 48 h. Potency, µM (series often up to 46.2 µM), hits mostly inhibitors. 12% of 420,000 active; note: nearly all actives have a fitted effect of over 55% in size
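Chicken DT40 Tdp1-/- cells complemented with human TDP1, 400 cells/well, exposed to compounds plus 20 nM camptothecin for at least 48 h at 37 C; viability read as ATP content by CellTiter-Glo luminescence.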
12-LOX inh: Primary qHTS assay for inhibitors of human arachidonate 12S-lipoxygenase (ALOX12): Round 2. purified 12hLO, xylenol orange hydroperoxide absorbance. Potency, µM (doses to about 108 µM), actives largely listed as inhibitors. 1.1% of 580,000 active. AID 1671190, 2021
Target sequence (P18054 whole entry, looked up): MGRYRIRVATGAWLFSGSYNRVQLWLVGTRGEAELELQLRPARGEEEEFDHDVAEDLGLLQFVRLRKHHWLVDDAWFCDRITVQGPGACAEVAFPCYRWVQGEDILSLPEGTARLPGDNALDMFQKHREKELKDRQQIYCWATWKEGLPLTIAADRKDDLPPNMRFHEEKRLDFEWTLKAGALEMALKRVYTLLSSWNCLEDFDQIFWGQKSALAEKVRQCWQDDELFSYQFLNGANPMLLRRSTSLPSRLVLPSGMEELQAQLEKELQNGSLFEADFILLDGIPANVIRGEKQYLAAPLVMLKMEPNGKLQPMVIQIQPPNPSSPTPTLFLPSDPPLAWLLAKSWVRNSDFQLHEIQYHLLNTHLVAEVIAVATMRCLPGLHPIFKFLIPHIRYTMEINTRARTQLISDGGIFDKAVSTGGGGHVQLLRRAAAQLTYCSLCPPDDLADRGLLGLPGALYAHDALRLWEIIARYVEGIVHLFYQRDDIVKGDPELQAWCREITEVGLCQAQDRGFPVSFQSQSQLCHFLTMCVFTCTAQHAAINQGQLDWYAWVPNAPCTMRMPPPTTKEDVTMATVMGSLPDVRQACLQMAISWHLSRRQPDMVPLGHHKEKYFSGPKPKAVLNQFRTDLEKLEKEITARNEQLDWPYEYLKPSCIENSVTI
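Hydroperoxide product was detected by ferrous iron/xylenol orange as the 573 to 405 nm absorbance ratio. Arachidonic acid at 40 uM (final) was turned over for 30 min at room temperature by 150 nM human 12hLO, pH 7.0 Hepes buffer, after 15 min compound preincubation.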
IL-1B inflam inh: qHTS for Inhibitors of Inflammasome Signaling: IL-1-beta AlphaLISA Primary Screen | THP-1 LPS/ATP IL-1B secretion, AlphaLISA, 16 h; stronger effect = lower value | activity change, % at 57.5 µM | 4.7% of 360,000 active | AID 743279, 2014; in the data active = activity change below about -50%; inconclusive = mostly about -30% to -49%
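THP-1 cells pretreated 1 hr with compounds (up to 57.5 uM final), then stimulated with LPS (250 ng/mL final) plus ATP (1.25 mM final); secreted IL-1B measured by AlphaLISA after 16 hr, decreased signal indicating inhibition.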
HT1080NT lethal: qHTS for induction of synthetic lethality in tumor cells producing 2HG: qHTS for the HT-1080-NT fibrosarcoma cell line. HT-1080-NT fibrosarcoma viability, CellTiter-Glo ATP luminescence, 48 h. Potency, µM (highest dose often 46.1 µM), actives largely listed as cytotoxic. 1.6% of 360,000 active. AID 686970, 2013;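 note: NT is the 2HG producing partner of a matched IDH1 knockdown line; nearly all actives have a fitted effect of over 55% in size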
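750 cells/well, RPMI + 5% FBS; 2 h settle, compound pin-transfer, 48 h at 37 degrees C. CellTiter-Glo 10 min RT, luminescence. Normalized to DMSO and media-only wells.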
DT40 TDP1 no CPT: qHTS for Inhibitors of human tyrosyl-DNA phosphodiesterase 1 (TDP1): qHTS in cells in absence of CPT; DT40 Tdp1-/- hTDP1 cells, no CPT, ATP luminescence, 48 h; Potency, µM (doses to about 46.2 µM), hits mostly inhibitors; 15% of 420,000 active; note: nearly all actives have a fitted effect of over 55% in size
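Cells were dispensed at 400 per well, compounds added by pin tool, plates incubated ≥48 hr at 37 °C, then CellTiter-Glo added for 30 min at room temperature before luminescence reading. Line: DT40 Tdp1-/- complemented with hTDP1; camptothecin omitted.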
Of the large screens only hits and unclear results are named; the others gave an inactive call; ! = not confirmed by another sample. Unless noted, calls come from the whole dose curve; as a rule, active = well fitted curve in the direction sought with a large enough effect; inconclusive = small, poorly fitted or top-dose-only effect, or another doubt; inactive = no such curve, though single readings can be large; an effect the other way counts as inactive or inconclusive.

Nc1nc(F)nc2c1ncn2[C@@H]1O[C@H](CO)[C@@H](O)[C@@H]1O	HT1080 IDH1KD tx inconclusive, DT40 TDP1 CPT 0.21µM, HT1080NT lethal inconclusive, DT40 TDP1 no CPT 0.16µM
O=C(Oc1ccnc2cc(Cl)ccc12)N1CCOCC1	DT40 TDP1 no CPT inconclusive
COc1ccc(CNCCC(c2ccc(OC(C)C)cc2)C(C)C)cc1OC (configuration not stated)	HT1080 IDH1KD tx inconclusive, DT40 TDP1 CPT inconclusive, IL-1B inflam inh -98, HT1080NT lethal inconclusive, DT40 TDP1 no CPT 16µM
CCCC1CCC(NC(C)C)CC1 (configuration not stated)	none (no result: HT1080 IDH1KD tx, DT40 TDP1 CPT, IL-1B inflam inh, HT1080NT lethal, DT40 TDP1 no CPT)
CC(=O)Nc1ccc(-c2ccc(=O)n3c2[C@@H]2C[C@@H](CN(C(=O)C(C)(C)C)C2)C3)cc1	none (no result: HT1080 IDH1KD tx, DT40 TDP1 CPT, IL-1B inflam inh, HT1080NT lethal, DT40 TDP1 no CPT)
CC(C)(C)c1cc(O)ccc1O	DT40 TDP1 CPT 1.7µM, 12-LOX inh inconclusive, DT40 TDP1 no CPT 1.2µM (no result: HT1080 IDH1KD tx, IL-1B inflam inh, HT1080NT lethal)
COC(=O)C1=C(c2cc3ccccc3s2)C[C@@H]2CC[C@H]1N2C(=O)NC1CC1	DT40 TDP1 CPT inconclusive, DT40 TDP1 no CPT 15µM
CN(C)C(=S)SC(=S)N(C)C	DT40 TDP1 CPT 0.841µM, 12-LOX inh inconclusive, DT40 TDP1 no CPT 0.841µM (no result: HT1080 IDH1KD tx, IL-1B inflam inh, HT1080NT lethal)
CCn1nccc1C(=O)N1[C@H]2CC[C@@H]1c1cnc(-c3ccccc3)nc1C2	none (no result: HT1080 IDH1KD tx, DT40 TDP1 CPT, IL-1B inflam inh, HT1080NT lethal, DT40 TDP1 no CPT)
C=CCNc1nnc(Sc2ncccc2[N+](=O)[O-])s1	DT40 TDP1 CPT 5.2µM, 12-LOX inh inconclusive, DT40 TDP1 no CPT 7.3µM
Cc1cc(N2CCCCC2)nc2ccc(NC(=O)CCC(=O)N3CCN(c4cccc(Cl)c4)CC3)cc12	DT40 TDP1 CPT 6.51µM, 12-LOX inh inconclusive, DT40 TDP1 no CPT 3.66µM (no result: HT1080 IDH1KD tx, IL-1B inflam inh, HT1080NT lethal)
CN(C)C(=S)SSC(=S)N(C)C	HT1080 IDH1KD tx inconclusive, DT40 TDP1 CPT 0.146µM, 12-LOX inh inconclusive, HT1080NT lethal inconclusive, DT40 TDP1 no CPT 0.146µM
O=C(OCC1OC(n2cnc3c(N(C(=O)c4ccccc4)C(=O)c4ccccc4)ncnc32)C(O)C1F)c1ccccc1 (configuration not stated)	HT1080 IDH1KD tx inconclusive, DT40 TDP1 CPT inconclusive, HT1080NT lethal inconclusive, DT40 TDP1 no CPT inconclusive
COc1ccccc1CN1CCN(C(=O)COc2cccc(C)c2)CC1	DT40 TDP1 CPT inconclusive, 12-LOX inh inconclusive, DT40 TDP1 no CPT 21µM!
Cc1cccc(Cn2cccc(C(=O)Nc3cc(C)on3)c2=O)c1	none (no result: HT1080 IDH1KD tx, IL-1B inflam inh, HT1080NT lethal)
COc1cc(C2c3cc4c(cc3CC3COC(=O)C32)OCO4)cc(OC)c1O (configuration not stated)	HT1080 IDH1KD tx inconclusive, DT40 TDP1 CPT 0.052µM, 12-LOX inh inconclusive, HT1080NT lethal inconclusive, DT40 TDP1 no CPT 0.29µM
COCCNC(=O)[C@H]1CN2CC[C@H]1C[C@@H]2Cn1cc(CO)nn1	none (no result: HT1080 IDH1KD tx, DT40 TDP1 CPT, IL-1B inflam inh, HT1080NT lethal, DT40 TDP1 no CPT)
c1ccc2c(CNC3CCCCCC3)c[nH]c2c1	HT1080 IDH1KD tx 20µM, DT40 TDP1 CPT 3.3µM, IL-1B inflam inh -70, HT1080NT lethal inconclusive, DT40 TDP1 no CPT 7.3µM
CN(C)C(=O)Oc1ccc2c(c1)O/C(=C\c1cccc(Cl)c1)C2=O	IL-1B inflam inh -61.0
CC1CN(c2ccccc2)NC1=O (configuration not stated)	DT40 TDP1 CPT 13µM, 12-LOX inh 28µM, DT40 TDP1 no CPT inconclusive
O=[S+]1([O-])NCC2(CCN(CC3CCCCC3)C2)Oc2ncccc21 (configuration not stated)	none (no result: HT1080 IDH1KD tx, DT40 TDP1 CPT, IL-1B inflam inh, HT1080NT lethal, DT40 TDP1 no CPT)
COc1cc(C2c3cc4c(cc3C(OC(C)=O)[C@H]3COC(=O)C23)OCO4)cc(OC)c1OC (some centres not stated)	DT40 TDP1 CPT 1µM, DT40 TDP1 no CPT 0.033µM (no result: HT1080 IDH1KD tx, 12-LOX inh, IL-1B inflam inh, HT1080NT lethal)

Compound activity deposited in PubChem BioAssay by National Center for Advancing Translational Sciences (NCATS).
